According to PubChem BioAssay AID1117319 (Southern Research Institute, 2015):
Where “and” joins values, the source holds several entries; their conditions need not be identical. Identical values can stand only once. Out of some 260,000 compounds screened, about 1,500 (0.58%) were called active. Roughly 5% stayed inconclusive and do not appear here.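 The calls were made as follows: active = inhibition above a set limit at one or more doses, reproduced on every date tested; inconclusive = results disagree between test dates, or hit never tested in dose response; inactive = the rest.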 These entries were drawn from the full list. Entries with a potency or affinity are not part of this list.

biological target: Virion infectivity factor (Human immunodeficiency virus type 1 group M subtype B (isolate BH10)) + Virion infectivity factor (Human immunodeficiency virus type 1 group M subtype B (isolate BRU/LAI)) + Virion infectivity factor (Human immunodeficiency virus type 1 group M subtype B (isolate PCV12)) + Virion infectivity factor (Human immunodeficiency virus type 1 group M subtype B (isolate HXB2)) + DNA dC->dU-editing enzyme APOBEC-3G (Homo sapiens) (UniProt P69720+P69721+P69722+P69723+Q9HC16); test: HIV-1 Vif–A3G interaction blockers – biochemical, TR-FRET, GST-Vif 1-94, biotin-A3G peptide, dose response retest, primary screen (AID 1117319); settings: TR-FRET GST-Vif / biotin-A3G peptide binding; hits give high values;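 also: Vif residues 1-94 fused to GST binding biotinylated APOBEC3G peptide 110-148; 0% = full assay without inhibitor and 100% = GST in place of GST-Vif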

inhibition, inactive:
COc1ccc(-c2nc(SC(CC(=O)NCCO)c3cccs3)n[nH]2)cc1 (stereo not given) -4.6%
Cc1ccc(-c2nnc(N3CCOCC3)c3ccccc23)cc1S(=O)(=O)N(C)C -45.2%
Cc1nc(NCCc2ccccc2)c2nnn(Cc3ccccc3)c2n1 -8.97%
COc1ccc(CC(=O)NCc2ccccc2F)cc1S(=O)(=O)N1CCOCC1 -8.33%
Cc1ccccc1NC(=O)Cc1nc(COC(=O)COc2cccc(C)c2C)cs1 -1.31%
Cc1ccc(-c2nn[nH]n2)o1 -6.6%
COCCNC(=O)/C(C#N)=C/c1ccc(OC(=O)c2cccs2)c(OC)c1 12.9%
COCCNC(=O)/C(C#N)=C/c1cccc(/C=C(\C#N)C(=O)NCCOC)c1 -1.66%
CCCN1C2CCCC1CC(NC(=O)c1ccccc1Br)C2 (stereo not given) -0.94%
COc1cc(C2NC(=O)NC3=C2C(=O)OC3)cc(OC)c1OC (stereo not given) -6.88%
Cn1cc(C(=O)Nc2ccc(Cl)cc2)c(C(F)(F)F)n1 -6.34%
COc1ccc(NC(=O)CCC(=O)N/N=C/c2ccc([N+](=O)[O-])s2)cc1 23.7%
CCCN1C(=O)/C(=C/c2ccc(C)s2)NC1=S 1.31%
COc1ccc(Sc2ccc(/C=C3\C(=O)NN(c4ccccc4)C3=O)o2)cc1 27.1%
Cc1ccc(/C=C2/NC(=O)N(Cc3ccc(Br)cc3)C2=O)o1 18.3%
CCN1C(=O)/C(=C/c2ccc(C)s2)NC1=S 20.4%
COc1ccc(NCc2ccc([N+](=O)[O-])s2)cc1 -7.61%
CC(=O)c1sc(NC(=O)c2ccc(F)cc2)nc1-c1ccccc1 -5.82%
C[C@@H](CO)NC(=O)c1ccc2c3n(nc2c1)-c1ccccc1CO3 -3.9%
COc1cccc(CN2CCC(n3nccc3NC(=O)C3CC3)CC2)c1 3.21%
CCCN1CCN(CC(O)COC(c2ccc(OC)cc2)c2ccc(OC)cc2)CC1 (stereo not given) 3.65%
Cc1cccc(NC(=O)c2sc3nc(-c4ccc(F)cc4)cn3c2C)n1 -26.2%
O=C(NC(=S)Nc1ccccc1N1CCCC1)c1cccc(F)c1 5.9%
COc1cc(/C=N/Nc2nc(=O)[nH]nc2C)cc([N+](=O)[O-])c1O 5.18%
O=C(NC1CCCCC1)c1ccccc1NC(=O)C1CC(=O)N(c2ccc(Cl)cc2)C1 (stereo not given) 31.5%
NNc1nc(C(F)(F)F)nc2ccccc12 -3.12%
C/C(O)=c1/ccc2cccc3nc(C)nc1c23 32.6%
Cc1ccc(S(=O)(=O)NC2CCCCC2)cc1C(=O)N1CCC(C(N)=O)CC1 -4.11%
COc1ccccc1-c1coc2c(CN3CCCC(C)C3)c(O)ccc2c1=O (stereo not given) -11.2%
CCc1ccc(/C=C2\Oc3c(ccc(O)c3CN3CCN(C)CC3)C2=O)cc1 29.7%
COCCN(CCOC)Cc1c(O)ccc2c1O/C(=C\c1ccco1)C2=O 25.4%
Cc1ccc(/C=C2\Oc3c(ccc(O)c3CN3CCN(CCO)CC3)C2=O)cc1 -6.62%
CC(C)(C)c1ccc(/C=C2\Oc3c(ccc(O)c3CN3CCN(CCO)CC3)C2=O)cc1 2.03%
CCN1CCN(Cc2c(O)ccc3c2O/C(=C\c2ccccc2)C3=O)CC1 -1.46%
C=CCN1C(C(=O)c2ccccc2)=C(OC(=O)COc2ccccc2)c2ccccc2S1(=O)=O -2.45%
COc1cc(OC)cc(-c2cc(N3C(=O)Nc4ccccc4N3O)n[nH]2)c1 2.06%
CCN(CC)CCCC(C)Nc1nccc2cccc(Cl)c12 (stereo not given) -1%
C=CCn1c(SCC(=O)NCCCC(=O)OCC)nc2scc(-c3ccco3)c2c1=O -13%
C=CCn1c(SCC(=O)NCCOC)nc2scc(-c3ccco3)c2c1=O 27.8%
Cc1onc(-c2c(F)cccc2Cl)c1C(=O)Nc1nnc(-c2ccccc2)s1 -20.2%
Cc1onc(-c2c(F)cccc2Cl)c1C(=O)Nc1nccs1 -2.44%
CCN1CCN(C(=O)c2ccc(CSc3ccc(C)cc3)cc2)CC1 -0.41%
O=C(Cn1c(=O)oc2ccccc21)Nc1ccc(S(=O)(=O)N2CCCCC2)cc1 16%
O=Cc1cccc(OCc2cccc3ccccc23)c1 -9.48%
c1ccc(Cc2nnc3n2CCCCC3)cc1 -1.19%
c1ccc2c(c1)CCCN2Cc1nnnn1C1CCCC1 4.12%
CSc1ccccc1NC(=O)CN(C)C(=O)c1c(C)nn(Cc2ccccc2)c1C 0.13%
CCc1ccc(NS(=O)(=O)c2ccc3[nH]cc(C(=O)N(C)Cc4ccco4)c(=O)c3c2)cc1 6.93%
CN(Cc1ccco1)C(=O)c1c[nH]c2ccc(S(=O)(=O)Nc3ccc4c(c3)OCCO4)cc2c1=O 11.3%
CC(C)N(C(=O)[C@H]1C[C@H](CC(=O)NCCN2CCOCC2)C(=O)N2CCc3c([nH]c4ccc(Cl)cc34)[C@]12C)C(C)C -2.31%
C=CCn1c(COc2cccc(C)c2)nnc1SCC(=O)NC(=O)NCc1ccco1 3.84% and 20.2%
C=CCn1c(COc2ccccc2F)nnc1SCC(=O)NC(=O)NCc1ccco1 13.7%
CC(C)(C)NC(=O)/C=C/c1cccs1 -6.7%
COc1ccc(/C=C2/C(=O)N=C(N)N2C)cc1OC -1.18%
CC(=O)c1ccc(Sc2nnnn2-c2ccccc2)c([N+](=O)[O-])c1 7.06%
COC(=O)c1ccc(Sc2nnnn2-c2ccccc2)c([N+](=O)[O-])c1 4.9%
Cc1csc(NC(=O)Cc2ccccc2[N+](=O)[O-])n1 -11%
CN(C(=O)CSc1nnc2ccccn12)C1CCS(=O)(=O)C1 (stereo not given) 5.32%
Cc1ccc(OCCCC(=O)Nc2ccc(S(N)(=O)=O)cc2)cc1 -3.06%
O=C1C=C(Nc2ccccc2O)c2ccccc2C1=O 29.9%
O=C1C=C(Nc2cccnc2)c2ccccc2C1=O -2.43%
O=[N+]([O-])c1ccc(Cl)c(/C=N/N2CCN(Cc3ccc(Cl)cc3)CC2)c1 -0.57%
CCOc1ccc(N/C(C)=C/C(=O)c2ccc(C)o2)cc1 1.46%
COc1cccc(C2Nc3ccc4ccccc4c3C3=C2C(=O)CCC3)c1O (stereo not given) -3.25%
CC1(C)CC(=O)C2=C(C1)c1c(ccc3ccccc13)NC2c1ccco1 (stereo not given) 7.86%
Cc1onc(-c2ccccc2Cl)c1C(=O)NCc1ccccn1 -1.21%
COC(=O)COC(=O)CC(CC(N)=O)c1ccccc1 (stereo not given) -2.81%
COC(=O)Nc1nc2c(C)cccc2s1 1.68%
Cc1cc(C(=O)Nc2nc3c(C)cccc3s2)c(C)o1 17.4%
Cc1c(C(=O)c2ccc([N+](=O)[O-])cc2)c(=O)n(C)c(=O)n1C -3.13%
CCC(=O)N1CCC2(CC1)Oc1ccc(F)cc1C(=O)C21CC(c2cccnc2)=NO1 (stereo not given) 3.73%
CCOC(=O)C(=O)Cc1nc2ccccc2s1 -1.72%
CCOC(=O)C(Cc1ccnnc1)=NO -0.8%
Cc1nc2sc(C(c3ccco3)N3CCN(c4ccc(F)cc4)CC3)c(O)n2n1 (stereo not given) 13.8%
Cc1cc(C(=O)CN2CCCC2)c(C)n1-c1ccc(Cl)cc1 1.44%
O=C(Oc1ccc2c(c1)C(=O)c1ccccc1CO2)c1ccccc1 1.85%
CC(=O)Oc1ccc2c(c1)C(=O)c1ccccc1CO2 7.33%
COc1ccc(CNC(=O)COC(=O)c2cccc(S(=O)(=O)N3CCOCC3)c2)cc1 10.9%
COc1ccc(NC(=O)c2cnc3n(c2=O)CCS3)cc1OC 10.7%
CCOc1ccc(/C=C(\C(=O)O)c2ccc(S(=O)(=O)N3CCOCC3)s2)cc1OC 28.4%
O=S(=O)(Cc1cc(Sc2ccc(Cl)cc2)nc(-c2ccccc2)n1)c1ccccc1 3.1%
O=C1CC(=O)N(Cc2cccs2)C(=O)N1 18%
O=C1CCN(Cc2ccco2)C(=S)N1 3.3%
O=C1C2C(C(=O)N1Cc1ccco1)C1C=CC2C12CC2 (stereo not given) -1.81%
CC1CN(Cc2ccco2)C(=S)NC1=O (stereo not given) 1.05%
COc1ccc(-n2c(=O)c(CCC(=O)N(C)Cc3cccs3)nc3ccccc32)cc1 -5.63%
COc1ccccc1NS(=O)(=O)c1ccc(C)c(C(=O)NCC2(N(C)C)CCCCC2)c1 -8.71%
Cc1nc2ccc(F)cc2cc1C(=O)NC(C)C -0.13%
CCOC(=O)c1cc2cc(OC)ccc2nc1C 4.64%
CCc1nc(NCc2ccc3c(c2)OCO3)c2oc3ccccc3c2n1 5.19%
CCNC(=O)CN(c1ccc(CC)cc1)S(C)(=O)=O -1.87%
Cc1nc(Nc2ccc(Cl)c(Cl)c2)sc1C(/C=C/c1ccc2c(c1)OCO2)=NNc1ccc([N+](=O)[O-])cc1[N+](=O)[O-] 0.47%
CCCN(CC(=O)Nc1ccccc1OC)C(=O)Cn1[nH]c(=O)c2ccccc2c1=O -0.74%
O=C(O)/C(=C\c1cccc(O)c1)c1ccc(S(=O)(=O)N2CCCC2)s1 14.8%
O=C(O)/C(=C\c1cccc(F)c1)c1ccc(S(=O)(=O)N2CCCC2)s1 18.6%
